This is an account of results in PubChem BioAssay (NCATS).

The source made the active and inactive calls. Calls follow the shape of the dose curve; as a rule, active = well fitted activation curve with a large enough effect; inconclusive = small, poorly fitted or top-dose-only effect; inactive = flat fitted curve, though single readings scatter.
Potency is read from the fitted curve at half-maximal effect.

This assay can be described thus: Confirmation and Secondary Assay for Modulators of Hemoglobin Beta Chain Splicing at IVS2 705 locus (AID 930). As to activation: % of control where 0% means no effect. The conditions noted are these: HeLa EGFP-705 splicing reporter, GFP fluorescence, 48 h; series mostly up to 46.1 µM; activation: at the top concentration. The source says: NIH Chemical Genomics Center [NCGC] NIH Molecular Libraries Screening Centers Network [MLSCN] MLSCN Grant: 1 X01 MH080684-01 PI Name: Dr. Ryszard Kole NCGC Assay Overview: Modulation of Alternative Splicing as Therapy Abnormal splicing is associated with a number of diseases, including cancer and genetic diseases such as cystic fibrosis, muscular dystrophy and beta-thalassemia. Alteration of disease associated splicing patterns provides a promising target for treatment. […] Mutations in the second intron of the b-globin gene at positions 654 or 705 are clinically relevant and cause mis-splicing which results in an out of frame gene product. […] EGFP-705 HeLa Cells as screen system. HeLa cell lines were stably transfected with a construct in which the EGFP (enhanced green fluorescent protein) cDNA was interrupted by the second intron of the beta-globin gene (IVS2-705). The ISV2 intron contains mutations which cause mis-splicing of EGFP and premature termination of EGFP which results in a nonfluorescent protein product. […] Expression of the transgene was driven by the CMV promoter. We concluded that a low molecular weight compound, which restored correct splicing of intron 2 would also generate functional EGFP protein, resulting in a fluorescent signal. Thus, the HeLa cells that express the EGFP-705 construct can be used for validation of splice site specificity of compounds identified in primary screening of the ISV2 654 construct.
NCGC Assay Protocol Summary: Confirmatory Screening. Freshly thawed HeLa EGFP-705 cells were seeded in 5 ul of optimem media (Invitrogen) containing 2 % fetal calf serum (Hyclone) and 1x penicillin/streptomycin (Invitrogen) at a concentration of 500 cells per well in 1536-well plates. Cells were incubated overnight at 37C in 5% CO2. The next day, cells were treated with DMSO, 500 nM antisense ISV2 654 PNA control oligo, or library compound and allowed to grow at 37C in 5% CO2 for 2 days. The PNA oligo blocked the mutation site in the intron and allowed proper (wild type) splicing to occur, resulting in full length EGFP expression and also allowed for optimization of the assay parameters. Plates were read in the Acumen Explorer (TTP Labtech) using 488 nm laser excitation and 500-520 nm emission PMT filter in a 1 x 8 uM capture mode. Fluorescnet objects ranging in size from 5 to 250 uM were measured and the total peak GFP intensity for each well was used for data analysis. Keywords: Thalassemia, beta-thalassemia, beta-globin, EGFP, ISV2 654, ISV2 705, SSO, PNA, antisense, splicing, MLSMR, MLSCN, NIH Roadmap, qHTS, NCGC
As for `O=C(NC(CO)C(O)c1ccc([N+](=O)[O-])cc1)C(Cl)Cl` (configuration not stated), the “activation” value is -0.422% (inactive).
Same read-out and setting: the same measure for `COCCNc1nc(-c2ccc(N(C)C)cc2)nc2ccccc12`: -0.351% [at 38.3 µM] (inactive); for `CCC1OC(=O)C[C@H](O)C(C)[C@@H](O[C@@H]2OC(C)C(O)C(N(C)C)C2O)C(CCN2CC(C)CC(C)C2)CC(C)C(=O)/C=C/C(C)=C\[C@@H]1COC1OC(C)C(O)C(OC)C1OC` (some centres not stated): -2.02% (inactive).
As for `OCCN1CC(O)C(O)C(O)C1CO` (configuration not stated), the “activation” value was 0.889% (inactive).
On to `CC(=O)OCC1=C(C(=O)O)N2C(=O)C(NC(=O)CSc3ccncc3)[C@@H]2SC1` (some centres not stated), for which the “activation” value was 4.71% (inactive).
Same read-out and setting: the same measure for `CCN1CCN(C(=O)NC(C(=O)NC2C(=O)N3C(C(=O)O)=C(CSc4nnnn4C)CSC23)c2ccc(O)cc2)C(=O)C1=O` (configuration not stated): 0.32% (inactive); for `C=NC(C(=O)NC1C(=O)N2C1SC(C)(C)C2C(=O)O)c1ccccc1` (configuration not stated): -0.222% (inactive).
For the compound `CC1(C)SC2C(NC(=O)C(C(=O)O)c3ccccc3)C(=O)N2C1C(=O)O` (configuration not stated), the “activation” value was 1.69% (inactive).
Regarding `NC(=O)c1ncn(C2OC(CO)C(O)C2O)c1N` (configuration not stated), the “activation” value was 0.876% [at 38.3 µM] (inactive).
Same read-out and setting: the same measure for `OCC1O[C@H](O[C@H]2C(O)C(O)C(O)O[C@@H]2CO)C(O)C(O)C1O` (some centres not stated): 1.4% [at 38.3 µM] (inactive); for `OCC1O[C@H](Oc2ccc(O)cc2)C(O)C(O)C1O` (some centres not stated): 0.0546% [at 38.3 µM] (inactive); for `Cc1cc(C(C)(C)CC(C)(C)C)ccc1OCCOCC[N+](C)(C)Cc1ccccc1`: -1.08% (inactive).
Same read-out and setting: the same measure for `Nc1nc(/C(=C/CC(=O)O)C(=O)NC2C(=O)N3C(C(=O)O)=CCSC23)cs1` (configuration not stated): 4.65% (inactive).
Same read-out and setting: the same measure for `CO/N=C(/C(=O)N[C@H]1C(=O)N2C(C(=O)O)=C(COC(C)=O)CSC12)c1csc(N)n1` (some centres not stated): 0.851% (inactive); for `Cc1cccc(CNc2ccnc(-c3ccc(N(C)C)cc3)n2)c1`: -0.562% [at 38.3 µM] (inactive); for `COc1cccc(OC)c1C(=O)NC1C(=O)N2C1SC(C)(C)C2C(=O)O` (configuration not stated): -0.222% (inactive).
Take `CC(CCC(=O)O)C1CCC2C3C(=O)C[C@@H]4CC(=O)CC[C@@]4(C)C3CC(=O)[C@]12C` (some centres not stated): the “activation” value was 1.51% [at 38.3 µM] (inactive).
On the same count and under the same terms, the same measure for `CC[C@@]1(O)CC2CN(CCc3c([nH]c4ccccc34)[C@](C(=O)OC)(c3cc4c(cc3OC)N(C)C3[C@@](O)(C(=O)OC)C(OC(C)=O)[C@]5(CC)C=CCN6CC[C@@]43C65)C2)C1` (some centres not stated): 2.17% (inactive).
As for `Nc1ccn([C@@H]2O[C@@H](CO)[C@@H](O)[C@H]2O)c(=O)n1`, the “activation” value is -3.35% (inactive).
The same measure, in the same setting: next, `Cc1c(C)c2c(c(C)c1O)CCC(C)(CCCC(C)CCCC(C)CCCC(C)C)O2` (configuration not stated): 3.45% (inactive).
On the same count and under the same terms, next, `CCCCC(=O)OC1CCC2C3CCc4cc(O)ccc4C3CC[C@]12C` (some centres not stated): -0.822% (inactive); `CCC(C(=O)C(C)C(O)C(C)CCc1ccc(C)c(O)c1C(=O)O)C1OC(CC)(C2CC[C@@](O)(CC)C(C)O2)CC1C` (some centres not stated): 1.32% (inactive); `CC(=O)OCC(=O)[C@@]1(O)CCC2C3CCC4=CC(=O)C=CC4(C)C3C(O)C[C@]21C` (some centres not stated): 1.27% (inactive).
Regarding `OC[C@@H]1O[C@@H](n2cnc3cncnc32)[C@@H](O)[C@H]1O`, the Potency was 12.6 µM (active).
On to `FC(F)(F)c1ccccc1-c1nc(Nc2ccncc2)c2ccccc2n1`, for which the “activation” value is -0.14% [at 38.3 µM] (inactive).
Still for that read-out and setting: next, `CC1OC(OCC2OC(Oc3c(-c4ccc(OCCO)c(OCCO)c4)oc4cc(OCCO)cc(O)c4c3=O)C(O)C(O)C2O)[C@@H](O)C(O)C1O` (some centres not stated): 2.12% (inactive); `CO/N=C(/C(=O)NC1C(=O)N2C(C(=O)O)=C(COC(N)=O)CSC12)c1ccco1` (configuration not stated): -0.204% (inactive).
